12-LOX inh: Primary qHTS assay for inhibitors of human arachidonate 12S-lipoxygenase (ALOX12): Round 2; Potency, µM (series often up to 108 µM), inactives show at the top dose activity change, negative = inhibition, actives largely listed as inhibitors; purified 12hLO, xylenol orange hydroperoxide absorbance; 1.1% of 580,000 active; also: potency is read from the fitted curve at half-maximal effect
Target sequence (P18054 whole entry, looked up): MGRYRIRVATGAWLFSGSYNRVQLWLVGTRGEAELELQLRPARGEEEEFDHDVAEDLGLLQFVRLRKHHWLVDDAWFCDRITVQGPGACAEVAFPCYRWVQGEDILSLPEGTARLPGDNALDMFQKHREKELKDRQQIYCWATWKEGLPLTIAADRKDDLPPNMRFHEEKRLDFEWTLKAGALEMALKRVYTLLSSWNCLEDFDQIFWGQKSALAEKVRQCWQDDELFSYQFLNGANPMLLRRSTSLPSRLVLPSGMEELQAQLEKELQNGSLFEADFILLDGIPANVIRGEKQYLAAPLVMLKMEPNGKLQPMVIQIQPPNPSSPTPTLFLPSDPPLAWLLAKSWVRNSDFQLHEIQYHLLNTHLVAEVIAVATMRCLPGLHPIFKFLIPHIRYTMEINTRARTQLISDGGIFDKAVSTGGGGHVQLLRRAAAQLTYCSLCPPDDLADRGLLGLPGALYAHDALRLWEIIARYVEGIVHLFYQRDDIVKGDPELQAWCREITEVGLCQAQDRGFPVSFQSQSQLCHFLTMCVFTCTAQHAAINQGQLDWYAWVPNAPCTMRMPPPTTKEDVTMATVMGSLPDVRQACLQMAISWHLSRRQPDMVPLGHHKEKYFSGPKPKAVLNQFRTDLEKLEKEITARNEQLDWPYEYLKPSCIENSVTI
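Purified human 12hLO at 150 nM in 25 mM Hepes, 0.01% Triton X-100, pH 7.0, preincubated 15 min at room temperature with compound. Reaction started with 40 uM arachidonic acid, 30 min at room temperature. Hydroperoxide measured by Fe-xylenol orange, 573/405 nm absorbance ratio.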
HT1080NT lethal: qHTS for induction of synthetic lethality in tumor cells producing 2HG: qHTS for the HT-1080-NT fibrosarcoma cell line. HT-1080-NT fibrosarcoma viability, CellTiter-Glo ATP luminescence, 48 h. Potency, µM (highest dose often 46.1 µM), for inactives: at the highest dose activity, negative = less viability, usual class: cytotoxic. 1.6% of 360,000 active;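 also: NT is the 2HG producing partner of a matched IDH1 knockdown line; potency is read from the fitted curve at half-maximal effect; 0% = DMSO-treated cells and -100% = media-only wells without cells; nearly all actives have a fitted effect of over 55% in size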
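Fibrosarcoma NT cells, 750 per well in 5% FBS RPMI, were exposed to compound for 48 hours. Viability: CellTiter-Glo luminescence.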
HT1080 IDH1KD tx: qHTS for induction of synthetic lethality in tumor cells producing 2HG: qHTS for the HT-1080-IDH1KD cell line. HT-1080 IDH1 knockdown viability, ATP luminescence, 48 h. Potency, µM (top dose mostly 46.1 µM), inactives show at the highest dose activity, negative = toxicity, most hits filed as cytotoxic. 2% of 360,000 active;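 also: potency is read from the fitted curve at half-maximal effect; 0% = DMSO wells and -100% = cell-free medium wells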
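% activity derives from luminescence (CellTiter-Glo), normalised to DMSO and no-cell wells. HT-1080-IDH1KD cells, 750/well, had 48 h compound exposure at 37 °C.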
TDP1 cell noCPT: qHTS for Inhibitors of human tyrosyl-DNA phosphodiesterase 1 (TDP1): qHTS in cells in absence of CPT | DT40 Tdp1-/- hTDP1 cells, no CPT, ATP luminescence, 48 h | Potency, µM (highest dose often 46.2 µM), inactives show at the highest dose activity change, negative = growth inhibition, hits mostly inhibitors | 15% of 420,000 active | AID 686978, 2013; also: potency is read from the fitted curve at half-maximal effect; nearly all actives have a fitted effect of over 55% in size
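Luminescent ATP content (CellTiter-Glo) served as the growth readout. Knockout chicken DT40 cells expressing human TDP1 were exposed to compounds without camptothecin for a minimum 48 hr at 37 °C.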
IL-1B inflam inh: qHTS for Inhibitors of Inflammasome Signaling: IL-1-beta AlphaLISA Primary Screen | THP-1 LPS/ATP IL-1B secretion, AlphaLISA, 16 h; active compounds read low | activity change, % at 57.5 µM | 4.7% of 360,000 active; in the data active = activity change below about -50%; inconclusive = mostly about -30% to -49%
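Secreted IL-1B measured by AlphaLISA bead assay after 16 h compound exposure of THP-1 cells; compounds (final up to 57.5 uM) added 1 h before LPS (250 ng/mL) and ATP (1.25 mM) stimulation; lower signal means less secretion.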
DT40 TDP1 CPT: qHTS for Inhibitors of human tyrosyl-DNA phosphodiesterase 1 (TDP1): qHTS in cells in presence of CPT; chicken DT40 Tdp1-/-;hTDP1 cells + 20 nM CPT, ATP luminescence, 48 h; Potency, µM (titrated, usually from 46.2 µM), without a hit: at the highest dose activity change, negative = growth inhibition, hits mostly inhibitors; 12% of 420,000 active; AID 686979, 2013; also: potency is read from the fitted curve at half-maximal effect; nearly all actives have a fitted effect of over 55% in size
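Chicken DT40 Tdp1-/- cells stably complemented with human TDP1 were seeded at 400 cells/well in medium containing 20 nM camptothecin, exposed to pin-transferred compounds, and grown at 37 °C for at least 48 hr. Viability was read as ATP luminescence.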
Numbers without * were called inactive; i = inactive; ? = inconclusive; . = no result given; [ ] = remark or other dose. Only a selection was taken, and hits are over-represented in it overall. Unless noted, calls follow the shape of the dose curve; as a rule, active = well fitted curve in the direction sought with a large enough effect; inconclusive = small, poorly fitted or top-dose-only effect, or another doubt; inactive = no such curve, though single readings can be large; an effect the other way counts as inactive or inconclusive. Unless noted, % is scaled to controls: 0 for no effect and ±100 for the full control effect.

SMILES	12-LOX inh	HT1080NT lethal	HT1080 IDH1KD tx	TDP1 cell noCPT	IL-1B inflam inh	DT40 TDP1 CPT
COCCCNC(=O)c1c(N)n(-c2ccc3c(c2)OCO3)c2nc3ccccc3nc12	?	?	?	?	-24	?
CC(C)Nc1nc(C(=O)Nc2nnc(C(C)C)s2)cs1	39%	.	.	.	.	.
COCCN(CCOC)C(=O)c1cc2sc3ccccc3c2s1	-15%	-3%	-2%[9.24 µM]	?	?	?
O=C(NCc1ccc(F)cc1)c1cc(C2CCCN(C(=O)c3ccc4ccccc4c3)C2)on1 (stereo not given)	?	-9%	-19%	16µM*	-17	16µM*
O=C(COc1ccc2c(-c3ccccc3)cc(=O)oc2c1)NC1CCCC1	-2%	.	.	.	.	.
C=CCNC(=O)/C(C#N)=C/c1c(C)nn(-c2ccc(Cl)cc2)c1Cl	?	?	?	23µM*	-57*	?
COc1ccc(/C=C2/C(=O)C(C)(C)OC2(C)C)cc1OC	-31%	.	.	.	.	.
Cc1ccc(S(=O)(=O)N2C[C@H]3N(C(=O)OC(C)C)N(C(=O)OC(C)C)C[C@H](OC(=O)NC4CCCC4)[C@@]3(O)C2)cc1	-7%	-6%	-3%	21µM*	?	?
Cc1ccccc1-c1cccc([C@@H]2C[C@H]3[C@H](CON3C)CN2S(=O)(=O)c2ccccc2C)c1	0%	-10%	-2%	21µM*	-12	?
CCn1c(C(=O)N2CCC(C(=O)NCc3ccc4c(c3)OCO4)CC2)cc2sccc21	-2%	-26%	-2%	15µM*	0	23µM*
CCCCCCSc1ccc(-c2nc3ccc(C)cn3c2NC2CCCCC2)cc1	-38%	1%	1%	18µM*	-20	16µM*
O=C(C1CCC(CNc2nc(=S)[nH]c3ccccc23)CC1)N1CCN(c2ccc(F)cc2)CC1 (stereo not given)	-19%	?	?	4.6µM*	-72*	2.6µM*
COc1ccc(-c2c[n+]3c4n2CCCCC4=C(c2ccc(Br)cc2)C3)cc1	-25%	?	?	10µM*	-98*	6.5µM*
COc1ccc2[nH]c(=O)c(CN(CC3CCCO3)C(=S)Nc3ccc(C)cc3)cc2c1 (stereo not given)	-21%	-2%	-5%	16µM*	-5	-29%
CC1=C(C(=O)N2CCN(c3cccc(Cl)c3)CC2)C2(CCCCC2)OC1=O	?	.	.	21µM*	.	?
c1ccc2c(c1)[nH]c1c(N3CCCC3)ncnc12	14%	-12%	-11%	5.2µM*	-6	5.8µM*
COc1ccc(N(C(=O)c2snc(C(N)=O)c2N)C(C(=O)NCC2CCCO2)c2ccc(C)o2)cc1OC (stereo not given)	1%	-1%	6%	18µM*	5	?
COc1ccc(NC(=O)C2(C)Cc3c(-c4ccc5c(c4)OCO5)ccnc3O2)cn1 (stereo not given)	-1%	?	2.9µM*	2.6µM*	31	3.3µM*
CC(C)c1ccc(NC(=S)NC2CCSc3ccccc32)cc1 (stereo not given)	35µM*	.	.	.	.	.
CCCCCCSc1cc(-c2nc3cnccn3c2NCc2ccccc2)ccc1OC	.	-13%	0%	?	0	?
COc1ccc(-n2nnnc2C2CCN(S(=O)(=O)c3cccc(Cl)c3C)CC2)cc1	0%	.	.	26µM*	.	21µM*
CC1=CC2C(C)(C)CC(=O)C[C@]2(C)CC1COc1ccc2c(c1)CC(=O)C=C2 (stereo not given in full)	12%	.	.	-5%[9.04 µM]	.	-10%[9.04 µM]
Cn1c(SCc2ccc(Cl)c(Cl)c2)nnc1-c1cccnc1	-7%	.	.	.	.	.
Cc1cc2ccccn2c1C(=O)c1ccc(C#N)cc1	?	11%	16%	23µM*	-28	?
COc1ccc(-c2nc(C)sc2CC(=O)O)cc1	10%	-3%	0%	-14%	9	2%
SMILES	12-LOX inh	HT1080NT lethal	HT1080 IDH1KD tx	TDP1 cell noCPT	IL-1B inflam inh	DT40 TDP1 CPT
COc1cccc(CNC(=O)C2CCN(C(=O)c3sccc3-n3cccc3)CC2)c1	-11%	.	.	-3%	.	-1%
COC(=O)[C@@]12C[C@@H](CC(=O)N3CCN(C(=O)c4ccco4)CC3)C(=O)N(Cc3ccccc3)C1=CCC(C)(C)C2	-2%	9%	-1%	15µM*	-5	?
O=C(C(c1ccccc1)c1ccccc1)N(Cc1ccccc1)C1CC1	5%	.	.	.	.	.
COc1ccc2c(=O)c(-c3nc(C)cs3)coc2c1	-25%	-11%	-16%	-23%	0	-21%
Cc1nc(N2CCC(NC(=O)Cc3ccccc3C)CC2)cc(C(F)(F)F)n1	25%	.	.	.	.	.
CCC(C)NC(=O)c1sc2ncccc2c1-n1c(C)ccc1C (stereo not given)	-24%	.	.	26µM*	.	21µM*
Cc1ccc(OCCCNCCO)c(Br)c1	0%	?	21µM*	4.6µM*	-60*	4.6µM*
Cn1ccnc1SCC(=O)N1CCc2ccccc21	i	0%	15%	16%	-3	2%
COc1ccc(-n2c(=O)c(C)nc3cnc(Nc4cccc(OC)c4)nc32)cc1	26%	.	.	18µM*	.	23µM*
CCc1cccc(C)c1NC(=O)/C=C/c1cccs1	6%	.	.	.	.	.
Cc1ccc(C(=O)N2CCc3ccccc32)cc1C	-7%	2%	-1%	?	23	2%
CCOC(=O)CN1C(=O)S/C(=C/c2cc(C)n(-c3ccccn3)c2C)C1=O	-16%	-2%	-3%	?	-7	?
Cc1ccc(C)c(N2CCN(C(=O)c3cnn(-c4ccccc4Cl)c3C3CCN(C(=O)OC(C)(C)C)CC3)CC2)c1	-23%	.	.	13µM*	.	13µM*
Fc1ccc(C(Nc2ccccn2)c2c[nH]c3ccccc23)cc1 (stereo not given)	6.3µM*	-20%	-6%	?	-22	?
Cc1nc2ccc(NC(=O)N(C)c3ccccc3)cc2s1	-15%	16%	26%	-23%	20	0%
CC(OC(=O)Cc1n[nH]c(=O)c2ccccc12)C(=O)Nc1ccc(F)cc1Cl (stereo not given)	17%	0%	-3%	-16%	1	-23%
COc1ccc(/C=C2\SC(=O)N(CC(=O)Nc3ccc(F)cc3)C2=O)cc1O	0%	-1%	-23%	15µM*	?	?
Cc1cc(C)c(C)c(S(=O)(=O)N2CCN(C(=O)CCc3ncc(-c4ccc(F)cc4)o3)CC2)c1C	33%	.	.	.	.	.

Screens: PubChem, National Center for Advancing Translational Sciences (NCATS)
